# Results: PubChem BioAssay (NCI)
# Compounds without any hit were thinned out: in the full panel of roughly 79,000, 15% have a hit. A number with no mark means an inactive call. Active and inactive are the calls of the source. Cut-off read from the data, not from the text of the source: active = growth inhibition above about 70%; inactive = the rest.
# Legend:
# [1] = NCI Yeast Anticancer Drug Screen. Data for the mec2-1 strain (AID 157); conditions: S. cerevisiae mec2-1 strain, hits give high values
# Procedure, shortened: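 Using mec2-1 yeast: add compound, measure growth, express inhibition versus vehicle-treated cultures.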
# [2] = NCI Yeast Anticancer Drug Screen. Data for the rad14 strain (AID 159);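 note: 0% = growth of vehicle-treated control cultures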; conditions: S. cerevisiae rad14 strain growth inhibition, hits give high values
# Procedure, shortened: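 Here, inhibition of yeast growth was measured after compound exposure, using a strain with a genetic defect in DNA damage repair and vehicle-treated cultures as the reference.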
# [3] = NCI Yeast Anticancer Drug Screen. Data for the sgs1 mgt1 strain (AID 161);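 note: 0% = growth of cultures given vehicle only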; conditions: S. cerevisiae sgs1 mgt1 strain, hits give high values
# Procedure, shortened: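 Compounds are added to genetically altered yeast, and growth is compared with cultures given vehicle alone to give percent inhibition.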
# [4] = NCI Yeast Anticancer Drug Screen. Data for the CLN2oe strain (AID 163);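 note: 0% = growth of vehicle-only control cultures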; conditions: S. cerevisiae CLN2oe strain, hits give high values
# Procedure, shortened: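 Whole-cell yeast growth assay. A strain engineered for altered cell-cycle control received compound, and inhibition relative to vehicle-treated cultures was recorded.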
# [5] = NCI Yeast Anticancer Drug Screen. Data for the cln2 rad14 strain (AID 165);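 note: 0% = growth equal to vehicle treated cultures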; conditions: S. cerevisiae cln2 rad14 strain, hits give high values
# Procedure, shortened: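 Yeast strain cln2 rad14, bearing defects in cell cycle control and DNA repair, serves as the test system; values reflect growth inhibition compared with vehicle.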
# [6] = NCI Yeast Anticancer Drug Screen. Data for the bub3 strain (AID 167); conditions: S. cerevisiae bub3 mutant strain, hits give high values
# Procedure, shortened: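 Whole-cell yeast assay. The mutant strain was incubated with compounds, and growth inhibition was determined by comparison with vehicle-treated cells.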
# [7] = NCI Yeast Anticancer Drug Screen. Data for the wt2 strain (AID 169);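 note: 0% = growth of vehicle-treated yeast cultures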; conditions: S. cerevisiae wt2 strain growth inhibition, hits give high values
# Procedure, shortened: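 Treated yeast vs. vehicle-treated yeast: growth inhibition determined.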
# [8] = NCI Yeast Anticancer Drug Screen. Data for the mlh1 strain (AID 171);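 note: 0% = growth of vehicle-treated control cultures of the same strain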; conditions: S. cerevisiae mlh1 strain growth inhibition, hits give high values
# Procedure, shortened: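 A yeast strain with a defined genetic lesion serves as the test organism. Cultures receive compound or vehicle, and growth is measured.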
# [9] = NCI Yeast Anticancer Drug Screen. Data for the sgs1 strain (AID 173);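 note: 0% = growth of vehicle-only control cultures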; conditions: S. cerevisiae sgs1 mutant, hits give high values
# Procedure, shortened: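 A genetically defined yeast mutant is incubated with the test compound, and its growth is compared to that of the same strain given vehicle.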
# [10] = NCI Yeast Anticancer Drug Screen. Data for the mlh1 rad18 strain (AID 175); conditions: S. cerevisiae mlh1 rad18 strain growth inhibition, hits give high values
# Procedure, shortened: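 Steps: expose repair-defective yeast to compound; measure growth; express inhibition against vehicle-treated controls.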
# [11] = NCI Yeast Anticancer Drug Screen. Data for the rad18 strain (AID 177); conditions: S. cerevisiae rad18 mutant growth inhibition, hits give high values
# Procedure, shortened: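 Measured value is growth inhibition of a yeast strain bearing a DNA repair alteration, referenced to vehicle-treated cells.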
# [12] = NCI Yeast Anticancer Drug Screen. Data for the rad52 strain (AID 147);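 note: 0% = growth of vehicle-treated control cultures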; conditions: S. cerevisiae rad52 mutant growth inhibition, hits give high values
# Procedure, shortened: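 Here a repair-compromised yeast strain receives each compound; its growth is then quantified and normalised to vehicle-only controls.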
# [13] = NCI Yeast Anticancer Drug Screen. Data for the wt1 strain (AID 149);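 note: 0% = growth of vehicle-treated wt1 cultures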; conditions: S. cerevisiae wt1 strain (SPY 50644) growth inhibition, hits give high values
# Procedure, shortened: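 Measured: growth of wt1 yeast under compound versus vehicle treatment, reported as inhibition.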
# [14] = NCI Yeast Anticancer Drug Screen. Data for the rad50EPP+ strain (AID 151);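 note: 0% = growth of vehicle-treated control cultures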; conditions: S. cerevisiae rad50 mutant strain, hits give high values
# Procedure, shortened: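 Read-out is yeast growth inhibition relative to vehicle; cells used were the rad50EPP+ strain.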
# [15] = NCI Yeast Anticancer Drug Screen. Data for the mgt1 strain (AID 153); conditions: S. cerevisiae mgt1 mutant growth inhibition, hits give high values
# Procedure, shortened: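 Measured: inhibition of mgt1 yeast growth by compound, normalized to vehicle-treated cultures.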
# [16] = NCI Yeast Anticancer Drug Screen. Data for the rad50 strain (AID 155);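 note: 0% = growth of vehicle-only cultures of the same strain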; conditions: S. cerevisiae rad50 strain growth inhibition, hits give high values
# Procedure, shortened: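 Growth of the mutant yeast was measured after compound exposure and referenced to vehicle-treated cultures.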
# [17] = at 5.0 µM (retest, dose inferred, filed as 0.5)
# [18] = at 50.0 µM (retest, dose inferred, filed as 5.0)
smiles,measurement,setting,value
CCOC(=O)COc1c(OC)cc(C2C3=C(COC3=O)Oc3cc4c(cc32)OCO4)cc1OC (stereo unspecified),growth inhibition,[1]; [17],-8%
same,growth inhibition,[1]; at 11.0 µM,-2%
same,growth inhibition,[1]; at 33.0 µM,1%
same,growth inhibition,[1]; [18],-4%
same,growth inhibition,[1]; at 50.0 µM,26.8%
same,growth inhibition,[1]; at 100.0 µM,17%
same,growth inhibition,[2]; at 1.2 µM,-3%
same,growth inhibition,[2]; at 3.7 µM,-3%
same,growth inhibition,[2]; at 11.0 µM,0%
same,growth inhibition,[2]; at 33.0 µM,4%
same,growth inhibition,[2]; at 100.0 µM,15%
same,growth inhibition,[3]; [17],-9%
same,growth inhibition,[3]; [18],19%
same,growth inhibition,[3]; at 50.0 µM,14.7%
same,growth inhibition,[4]; at 1.2 µM,-2%
same,growth inhibition,[4]; at 3.7 µM,-3%
same,growth inhibition,[4]; at 11.0 µM,5%
same,growth inhibition,[4]; at 33.0 µM,2%
same,growth inhibition,[4]; at 100.0 µM,10%
same,growth inhibition,[5]; [17],-1%
same,growth inhibition,[5]; [18],29%
same,growth inhibition,[5]; at 50.0 µM,71% (active)
same,growth inhibition,[6]; at 1.2 µM,-4%
same,growth inhibition,[6]; at 3.7 µM,0%
same,growth inhibition,[6]; [17],-13%
same,growth inhibition,[6]; at 11.0 µM,0%
same,growth inhibition,[6]; at 33.0 µM,6%
same,growth inhibition,[6]; [18],19%
same,growth inhibition,[6]; at 50.0 µM,28.2%
same,growth inhibition,[6]; at 100.0 µM,13%
same,growth inhibition,[7]; at 1.2 µM,0%
same,growth inhibition,[7]; at 3.7 µM,0%
same,growth inhibition,[7]; at 11.0 µM,1%
same,growth inhibition,[7]; at 33.0 µM,3%
same,growth inhibition,[7]; at 100.0 µM,12%
same,growth inhibition,[8]; at 1.2 µM,1%
same,growth inhibition,[8]; at 3.7 µM,-1%
same,growth inhibition,[8]; at 11.0 µM,-1%
same,growth inhibition,[8]; at 33.0 µM,2%
same,growth inhibition,[8]; at 100.0 µM,12%
same,growth inhibition,[9]; at 1.2 µM,0%
same,growth inhibition,[9]; at 3.7 µM,2%
same,growth inhibition,[9]; at 11.0 µM,1%
same,growth inhibition,[9]; at 33.0 µM,9%
same,growth inhibition,[9]; at 100.0 µM,28%
same,growth inhibition,[10]; [17],-10%
same,growth inhibition,[10]; [18],49%
same,growth inhibition,[10]; at 50.0 µM,-4.55%
same,growth inhibition,[11]; at 1.2 µM,0%
same,growth inhibition,[11]; at 3.7 µM,-2%
same,growth inhibition,[11]; at 11.0 µM,-11%
same,growth inhibition,[11]; at 33.0 µM,-2%
same,growth inhibition,[11]; at 100.0 µM,3%
O=C1C=C(c2ccccc2)OC1(c1ccccc1)N1CCOCC1 (stereo unspecified),growth inhibition,[12]; at 1.2 µM,-1%
same,growth inhibition,[12]; at 3.7 µM,-1%
same,growth inhibition,[12]; at 11.0 µM,3%
same,growth inhibition,[12]; at 33.0 µM,16%
same,growth inhibition,[12]; at 100.0 µM,98% (active)
same,growth inhibition,[13]; at 1.2 µM,-1%
same,growth inhibition,[13]; at 3.7 µM,2%
same,growth inhibition,[13]; at 11.0 µM,-4%
same,growth inhibition,[13]; at 33.0 µM,-7%
same,growth inhibition,[13]; at 100.0 µM,98% (active)
same,growth inhibition,[14]; at 1.2 µM,3%
same,growth inhibition,[14]; at 3.7 µM,7%
same,growth inhibition,[14]; at 11.0 µM,7%
same,growth inhibition,[14]; at 33.0 µM,10%
same,growth inhibition,[14]; at 100.0 µM,17%
same,growth inhibition,[15]; at 1.2 µM,-5%
same,growth inhibition,[15]; at 3.7 µM,-6%
same,growth inhibition,[15]; at 11.0 µM,-4%
same,growth inhibition,[15]; at 33.0 µM,59%
same,growth inhibition,[15]; at 100.0 µM,98% (active)
same,growth inhibition,[16]; at 1.2 µM,1%
same,growth inhibition,[16]; at 3.7 µM,4%
same,growth inhibition,[16]; [17],-20%
same,growth inhibition,[16]; at 11.0 µM,1%
same,growth inhibition,[16]; at 33.0 µM,19%
same,growth inhibition,[16]; [18],69%
same,growth inhibition,[16]; at 50.0 µM,-0.2%
same,growth inhibition,[16]; at 100.0 µM,98% (active)
same,growth inhibition,[1]; at 1.2 µM,-1%
same,growth inhibition,[1]; at 3.7 µM,4%
same,growth inhibition,[1]; [17],-12%
same,growth inhibition,[1]; at 11.0 µM,3%
same,growth inhibition,[1]; at 33.0 µM,8%
same,growth inhibition,[1]; [18],0%
same,growth inhibition,[1]; at 50.0 µM,-5.95%
same,growth inhibition,[1]; at 100.0 µM,98% (active)
same,growth inhibition,[2]; at 1.2 µM,-2%
same,growth inhibition,[2]; at 3.7 µM,-1%
same,growth inhibition,[2]; at 11.0 µM,-1%
same,growth inhibition,[2]; at 33.0 µM,9%
same,growth inhibition,[2]; at 100.0 µM,98% (active)
same,growth inhibition,[3]; [17],-2%
same,growth inhibition,[3]; [18],90% (active)
same,growth inhibition,[3]; at 50.0 µM,55.7%
same,growth inhibition,[4]; at 1.2 µM,1%
same,growth inhibition,[4]; at 3.7 µM,-4%
same,growth inhibition,[4]; at 11.0 µM,6%
same,growth inhibition,[4]; at 33.0 µM,0%
same,growth inhibition,[4]; at 100.0 µM,97% (active)
same,growth inhibition,[5]; [17],2%
same,growth inhibition,[5]; [18],14%
same,growth inhibition,[5]; at 50.0 µM,19.9%
same,growth inhibition,[6]; at 1.2 µM,0%
same,growth inhibition,[6]; at 3.7 µM,-1%
same,growth inhibition,[6]; [17],-1%
same,growth inhibition,[6]; at 11.0 µM,4%
same,growth inhibition,[6]; at 33.0 µM,14%
same,growth inhibition,[6]; [18],44%
same,growth inhibition,[6]; at 50.0 µM,-27.7%
same,growth inhibition,[6]; at 100.0 µM,98% (active)
same,growth inhibition,[7]; at 1.2 µM,0%
same,growth inhibition,[7]; at 3.7 µM,-1%
same,growth inhibition,[7]; at 11.0 µM,-3%
same,growth inhibition,[7]; at 33.0 µM,52%
same,growth inhibition,[7]; at 100.0 µM,98% (active)
same,growth inhibition,[8]; at 1.2 µM,3%
same,growth inhibition,[8]; at 3.7 µM,1%
same,growth inhibition,[8]; at 11.0 µM,-7%
same,growth inhibition,[8]; at 33.0 µM,55%
same,growth inhibition,[8]; at 100.0 µM,98% (active)
same,growth inhibition,[9]; at 1.2 µM,0%
same,growth inhibition,[9]; at 3.7 µM,0%
same,growth inhibition,[9]; at 11.0 µM,4%
same,growth inhibition,[9]; at 33.0 µM,76% (active)
same,growth inhibition,[9]; at 100.0 µM,98% (active)
same,growth inhibition,[10]; [17],-17%
same,growth inhibition,[10]; [18],75% (active)
same,growth inhibition,[10]; at 50.0 µM,-1.85%
same,growth inhibition,[11]; at 1.2 µM,1%
same,growth inhibition,[11]; at 3.7 µM,-4%
same,growth inhibition,[11]; at 11.0 µM,-2%
same,growth inhibition,[11]; at 33.0 µM,7%
same,growth inhibition,[11]; at 100.0 µM,98% (active)
